From PubChem BioAssay AID624296 (National Center for Advancing Translational Sciences (NCATS), 2012)
Values joined by “and” are separate entries in the source; they are usually repeats but may differ in a detail not shown here. Equal values may be shown once. Hit rate of the full screen: of about 350,000 compounds, about 9,900 (2.8%) were called active. Inconclusive results (about 15%) are left out. The sample holds actives, similar compounds and a random draw of the others, so the mix is not that of the screen. Calls come from the whole dose curve; as a rule, active = well fitted activation curve with a large enough effect; inconclusive = small, poorly fitted or top-dose-only effect; inactive = no such curve, though single readings can be large or run the other way. Where a structure was tested more than once in an assay, its records may differ in their call.

Assay: A quantitative high throughput screen for small molecules that induce DNA re-replication in MCF 10a normal breast cells. For activity, positive = re-replication: % of control where 0% means no effect. Note: nearly all actives have a fitted effect of over 50% in size.
Details: MCF 10A DNA re-replication, Hoechst nuclear intensity, 48 h; series mostly up to 46.1 µM; activity, positive = re-replication: at the top concentration
Potency is the fitted concentration of half-maximal effect.

Row | SMILES | activity, positive = re-replication | Potency
1 | CCOC(=O)C1(Cc2cccc(OC)c2)CCN(C(C)COC)CC1 (configuration not stated) | 11.2% (inactive) | –
2 | COc1ccc(CC(=O)NC(C)c2ccc(Cl)c(Cl)c2)cc1S(=O)(=O)N1CCOCC1 (configuration not stated) | -1.21% (inactive) | –
3 | O=C(CC1Nc2ccccc2NC1=O)Nc1ccccc1 (configuration not stated) | – | 6.51 µM (active)
4 | CCOc1ccc2nc(N3CCCN(C(=O)Nc4ccccc4C)CC3)c(C#N)cc2c1 | – | 16.4 µM (active)
5 | COC(=O)Cc1ccc(OC(=O)C2CCN(S(=O)(=O)c3ccc(OC)c(OC)c3)CC2)cc1 | 3.06% (inactive) | –
6 | CCc1ccc(C(=O)C(C)OC(=O)CN2C(=O)NC3(CCCC3)C2=O)cc1 (configuration not stated) | 5.71% (inactive) | –
7 | Cc1ccc(-c2noc(CC(c3ccccc3)c3ccccc3)n2)cc1 | 19.8% (inactive) | –
8 | CCc1ccccc1OCC(=O)Nc1ccc(C)c(S(=O)(=O)N2CCCCCC2)c1 | 3.74% (inactive) | –
9 | Cc1cccc(NC(=O)c2cc([N+](=O)[O-])ccc2N2CCN(C)CC2)c1 | 7.05% (inactive) | –
10 | CC(=O)c1ccc(OCCN2CCOCC2)cc1 | 1.39% (inactive) | –
11 | COC(=O)C1CCN(C(=O)COC(=O)c2cc(S(=O)(=O)N3CCOCC3)ccc2C)CC1 | 1.29% (inactive) | –
12 | O=C(CN1CCCC1)Nc1sc2c(c1C(=O)Nc1ccccc1)CCCC2 | 1.37% (inactive) | –
13 | O=C(Nc1ccccc1)Oc1cccc2cccnc12 | – | 4.11 µM (active)
14 | COc1ccc(S(=O)(=O)Nc2ccc3cn[nH]c3c2)cc1[N+](=O)[O-] | -2.12% (inactive) | –
15 | COc1ccccc1N1CC(C(=O)NCCN2C(=O)S/C(=C\c3cccnc3)C2=O)CC1=O (configuration not stated) | -5.48% (inactive) | –
16 | N#CCCN(C(=O)COC(=O)c1ccc2c(c1)OCCO2)c1ccccc1 | -3.14% (inactive) | –
17 | C=CC[C@@H](CC(=O)N[C@@H](CO)Cc1ccccc1)C(=O)N[C@H](COC(=O)[C@H](CC=C)CC(=O)OC(C)(C)C)Cc1ccccc1 | -10.2% (inactive) | –
18 | CC(C)(C)OC(=O)N/N=C/c1cn(-c2ccccc2)nc1-c1cccnc1 | 7.39% (inactive) | –
19 | Cc1ccc(CSc2nc(-c3ccccc3)c(C#N)c(=O)[nH]2)cc1 | 63.4% (inactive) | –
20 | CC(C)(C)OC(=O)N1CCC(NC(=O)c2[nH]cnc2C(=O)N[C@@H](Cc2ccccc2)C(=O)OCc2ccccc2)CC1 | – | 14.6 µM (active)
21 | CCN(CC)S(=O)(=O)c1ccc(OC)c(NC(=O)CCc2c(C)noc2C)c1 | -0.0933% (inactive) | –

Row | SMILES | activity, positive = re-replication | Potency
22 | O=C(c1cnccn1)N1CCN(S(=O)(=O)c2cccc(Cl)c2)CC1 | -0.0694% (inactive) | –
23 | N#Cc1ccccc1S(=O)(=O)N1CCN(Cc2c(O)ccc3ccccc23)CC1 | 0.162% (inactive) | –
24 | CCOc1cc(C(=O)N(Cc2ccccc2)c2ccc(C)cc2)ccc1OCC(=O)N1CCOCC1 | 2.29% (inactive) | –
25 | C/[N+]([O-])=C\c1ccc([N+](=O)[O-])o1 | 14.2% (inactive) | –
26 | COC(=O)Cc1csc(/N=C/c2c(O)n(-c3cccc(C(F)(F)F)c3)c(=O)c3ccccc23)n1 | – | inactive and 3.26 µM (active)
27 | CC(=O)c1ccc(NC(=O)C(C)OC(=O)c2ccc(NS(=O)(=O)c3ccc4[nH]c(=O)[nH]c4c3)cc2)cc1 (configuration not stated) | -2.03% (inactive) | –
28 | Cc1ccc(NC(=O)C/C(N)=N/O)cc1Cl | 3.94% (inactive) | –
29 | COc1cc(C(=O)N2CCN(S(=O)(=O)c3ccc(C(C)C)cc3)CC2)ccc1OCC(=O)N1CCOCC1 | -2.7% (inactive) | –
30 | Cc1ccc(S(=O)(=O)N2CCN(C(=O)Cn3c(=O)cnc4ccccc43)CC2)c(C)c1 | -0.758% (inactive) | –
31 | O=C(COC(=O)COc1cc(Cl)c(Cl)cc1Cl)NC1CC1 | 1.27% (inactive) | –
32 | O=C(Nc1ccc(Cl)cc1)c1cc2nc(C3CC3)cc(C(F)(F)F)n2n1 | – | 16.4 µM (active)
33 | CN1C(=O)c2ccc(NC(=O)c3c(F)c(F)c(F)c(F)c3F)cc2C1=O | 5.85% (inactive) | –
34 | O=c1[nH]c2c(c(=O)n1-c1ccccc1)CCO2 | -2.42% (inactive) | –
35 | CC(C)n1ncc2c(C(=O)Nc3ccc(CC#N)cc3)cc(C3CC3)nc21 | 4.57% (inactive) | –
36 | CC(=O)Nc1ccc(NC(=O)CCCNC(=O)c2ccc(Cl)cc2)cc1 | 4.76% (inactive) | –
37 | N#CC1(Nc2ccc(-c3ccc(Cl)cc3)cc2)CCCC1 | -2.31% (inactive) | –
38 | COc1ccc(C2=NN(c3ccccc3)C(c3cccs3)C2)cc1 (configuration not stated) | – | 3.26 µM (active)
39 | COc1ccc(C)cc1S(=O)(=O)N1CCN(S(=O)(=O)c2cc(C(=O)O)ccc2C)CC1 | 5.98% (inactive) | –
40 | Cc1ccccc1C(=O)NC(=S)Nc1ccc(N2CCN(C(=O)c3ccccc3)CC2)cc1 | -7.1% (inactive) | –
41 | CC(C)(C)c1ccc(C(=O)NCCn2c(N)c(C#N)c3nc4ccccc4nc32)cc1 | – | 7.31 µM (active)
42 | Cc1ccc(OCCOCCOc2ccc(Br)cc2/C=N\NC(=O)c2ccncc2)cc1 | – | 20.6 µM (active)

Row | SMILES | activity, positive = re-replication | Potency
43 | Cn1c(N)cc(=O)n(C)c1=S | 0.759% (inactive) | –
44 | CCOC(=O)c1c(-c2ccccc2)oc2cc(Br)c(O)c(C=O)c12 | – | 2.91 µM (active)
45 | COc1cccc(C(=O)NNC(=O)/C=C/c2ccccc2)c1 | 3.32% (inactive) | –
46 | Cc1cc(N2CCN(c3ccccc3)CC2)nc(N2CCOCC2)n1 | 11.3% (inactive) | –
47 | CCOC(=O)c1ccccc1NS(=O)(=O)c1c(C)nc2sccn2c1=O | -0.74% (inactive) | –
48 | COc1ccc(-c2csc3nc(-c4ccccc4F)oc(=O)c23)cc1OC | – | 8.2 µM (active)
49 | COc1cccc(C(=O)Nc2nc3ccc(S(C)(=O)=O)cc3s2)c1 | 1.21% (inactive) | –
50 | COc1cccc(/C=N/Nc2ncc(C(F)(F)F)cc2Cl)c1O | – | 1.46 µM (active)
51 | COc1ccccc1NC(=O)COC(=O)COc1ccccc1F | 4.21% (inactive) | –
52 | Cc1ccc(-n2c(SCC(=O)N3CCC(C(=O)O)CC3)nc3ccccc3c2=O)cc1C | -3.72% (inactive) | –
53 | CC1CCN(C(=S)c2cccc(O)c2)CC1 | – | 1.46 µM (active)
54 | CCCSc1ccc([C@H]2N[C@@](Cc3ccccc3)(C(=O)OC)[C@H]3C(=O)N(C)C(=O)[C@@H]23)cc1 | 32.9% (inactive) | –
55 | COC(=O)COc1cccc2c(=O)n(CC(=O)NCCc3ccc(OC)c(OC)c3)ccc12 | 3.39% (inactive) | –
56 | NC1=NOC(=O)C1C1CCCCC1 (configuration not stated) | 6.94% (inactive) | –
57 | Cc1ccc(-c2nnc(-c3ccc(NC(=O)c4cccs4)cc3)o2)cc1 | 23.4% (inactive) | –
58 | O=C1c2ccccc2C(=O)C1C(=O)C1CC1 | 12% (inactive) | –
59 | CCOC(=O)C1CCN(C(=O)c2cccc(S(=O)(=O)N(CC)c3ccccc3)c2)CC1 | 3.93% (inactive) | –
60 | CN(CC(=O)NCC(c1ccccc1)N1CCCC1)S(=O)(=O)c1ccc(Cl)cc1 (configuration not stated) | 13.6% (inactive) | –
61 | Cc1ccc(CNC(=O)COc2ccc3c(c2)CCC3)cc1 | 10.2% (inactive) | –
62 | COc1ccc(CC(=O)Nc2nc(-c3ccc(F)c(F)c3)cs2)cc1OC | 3.89% (inactive) | –
